# Experimental data: article PMC5540273 (PLoS ONE, 2017)
# Legend:
# Conditions in all cases: concentration: 1 μM, replicates: in singlicate; n = 1
# RIPK2 = tested on: RIPK2
# RIPK4 = tested on: RIPK4
# RIPK5 = tested on: RIPK5
# ROCK1 = tested on: ROCK1
# ROCK2 = tested on: ROCK2
# ROS1 = tested on: ROS1
# [1] = tested on: RPS6KA4(Kin.Dom.1-N-terminal)
# [2] = tested on: RPS6KA4(Kin.Dom.2-C-terminal)
# [3] = tested on: RPS6KA5(Kin.Dom.1-N-terminal)
# [4] = tested on: RPS6KA5(Kin.Dom.2-C-terminal)
# 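Further: KINOMEscan kinase panel screen.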
Compound,%Inh (RIPK2) [%],%Inh (RIPK4) [%],%Inh (RIPK5) [%],%Inh (ROCK1) [%],%Inh (ROCK2) [%],%Inh (ROS1) [%],%Inh [1] [%],%Inh [2] [%],%Inh [3] [%],%Inh [4] [%]
COc1cc2ncn(-c3cc(OCc4ccncc4)c(C(N)=O)s3)c2cc1OC [GSK336313],13,22,1,0,0,28,19,0,4,4
COc1ccc(CNC(=O)NC2CCN(c3ccnc(Nc4ccc(F)cc4)n3)C2)cc1 (centres unmarked) [GSK1379706],19,0,15,29,27,12,0,0,13,27
CCC(=O)c1c(-c2ccccc2)c2cc(Cl)ccc2c(=O)n1Cc1cc(S(C)(=O)=O)n(CCC(C)(C)O)n1,14,0,3,16,0,14,3,12,20,1
Cc1nn2c(=O)cc(N3CCOCC3)nc2n1Cc1cccc(Cl)c1Cl [GSK2342769],10,9,0,0,0,0,0,0,16,0
Cc1ccccc1COc1cc(-n2cnc3cc(Cl)ccc32)sc1C(N)=O [GW813349],12,15,0,8,6,0,10,22,0,5
Cc1cccc(-c2nc(Nc3ccc4c(cnn4C)c3)c3ccccc3n2)n1 [GW876731],0,10,0,41,0,12,12,0,0,0
COc1ccc(-c2cc3c(C)nc(N)nc3n([C@H]3CC[C@H](OCCO)CC3)c2=O)cn1,0,0,0,0,0,9,0,0,0,0
O=C(Nc1n[nH]c2nc(-c3ccccc3)c(Br)cc12)C1CC1 [SB-708998],5,0,0,7,0,0,4,0,28,0
COC(=O)c1c(-c2ccccc2)c2cc(Br)ccc2c(=O)n1Cc1ccc(S(C)(=O)=O)cc1,0,46,20,23,0,0,0,21,24,3
Nc1nc(N)c2nc(-c3ccccc3)[nH]c2n1 [SKF-12778],10,66,0,26,24,10,11,0,9,0
Nc1n[nH]c2nnc(-c3ccccc3)c(-c3ccccc3)c12 [GW554060],0,0,0,31,31,14,10,0,12,0
CCC(=O)c1c(-c2ccccc2)c2cc(Cl)ccc2c(=O)n1Cc1cc(S(C)(=O)=O)n(CC(N)=O)n1,0,0,0,0,0,0,0,0,30,22
O=C(Nc1n[nH]c2cc(-c3ccccc3F)ccc12)C1CC1 [SB-733371],11,13,0,0,0,4,0,0,0,0
CCS(=O)(=O)c1ccc(OC)c(Nc2ncc(-c3ccc(F)cc3)o2)c1.Cl [GW591947],19,0,0,20,16,0,25,0,27,0
CCC(=O)c1c(-c2ccccc2)c2cc(Cl)ccc2c(=O)n1Cc1cc(C(=O)NC2CC2)n(C)n1,0,0,18,11,0,0,0,6,15,1
Cc1ccc(-c2ccc3c(ccc4sc5c(c43)NC[C@@H](C)N=C5N(C)C)n2)cn1,0,0,0,0,0,0,0,0,0,0
CCc1ccc(-c2ccc3c(c2)-c2nn(C)cc2S(=O)(=O)N3C)cc1,0,0,0,0,0,0,0,0,0,0
